# Results reported in PubChem BioAssay AID1259245 (Vanderbilt High Throughput Screening Facility, 2017).
# The whole screen tested about 40,000 compounds, of which about 1,400 (3.5%) were called active. This is one part of a sample in which actives are shown more often than they occur.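 Rule for the calls: active = any of four per-well response measures lying three or more SD from its plate-wide compound average, in either direction; inactive = the rest, inconclusive results apart.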
# Biological target: Voltage-dependent calcium channel gamma-2 subunit (Mus musculus) + Glutamate receptor 2 (Rattus norvegicus) (UniProt O88602+P19491)
# Assay: AMPAR-TARP gamma-2 complex positive or negative modulation – cell-based, membrane potential dye, primary screen (AID 1259245)
# Settings: HEK293 GluA2+stargazin, membrane potential dye (FDSS), glutamate EC50, at 30 µM, hits were called plate by plate, in both directions; compound max-min signal: compound-alone response (agonism); glutamate slope, % of max: measured here: glutamate response slope, % max
# Voltage-dependent calcium channel gamma-2 subunit (Mus musculus) + Glutamate receptor 2 (Rattus norvegicus), sequence (O88602 whole entry, looked up): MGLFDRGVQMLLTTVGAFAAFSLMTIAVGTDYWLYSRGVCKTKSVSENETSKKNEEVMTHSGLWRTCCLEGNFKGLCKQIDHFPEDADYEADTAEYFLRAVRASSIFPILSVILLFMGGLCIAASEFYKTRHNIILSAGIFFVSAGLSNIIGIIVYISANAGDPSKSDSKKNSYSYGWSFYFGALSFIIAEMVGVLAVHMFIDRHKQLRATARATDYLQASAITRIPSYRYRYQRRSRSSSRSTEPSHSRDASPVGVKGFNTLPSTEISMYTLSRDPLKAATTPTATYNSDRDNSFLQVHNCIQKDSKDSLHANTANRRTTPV
# Voltage-dependent calcium channel gamma-2 subunit (Mus musculus) + Glutamate receptor 2 (Rattus norvegicus), sequence (P19491 whole entry, looked up): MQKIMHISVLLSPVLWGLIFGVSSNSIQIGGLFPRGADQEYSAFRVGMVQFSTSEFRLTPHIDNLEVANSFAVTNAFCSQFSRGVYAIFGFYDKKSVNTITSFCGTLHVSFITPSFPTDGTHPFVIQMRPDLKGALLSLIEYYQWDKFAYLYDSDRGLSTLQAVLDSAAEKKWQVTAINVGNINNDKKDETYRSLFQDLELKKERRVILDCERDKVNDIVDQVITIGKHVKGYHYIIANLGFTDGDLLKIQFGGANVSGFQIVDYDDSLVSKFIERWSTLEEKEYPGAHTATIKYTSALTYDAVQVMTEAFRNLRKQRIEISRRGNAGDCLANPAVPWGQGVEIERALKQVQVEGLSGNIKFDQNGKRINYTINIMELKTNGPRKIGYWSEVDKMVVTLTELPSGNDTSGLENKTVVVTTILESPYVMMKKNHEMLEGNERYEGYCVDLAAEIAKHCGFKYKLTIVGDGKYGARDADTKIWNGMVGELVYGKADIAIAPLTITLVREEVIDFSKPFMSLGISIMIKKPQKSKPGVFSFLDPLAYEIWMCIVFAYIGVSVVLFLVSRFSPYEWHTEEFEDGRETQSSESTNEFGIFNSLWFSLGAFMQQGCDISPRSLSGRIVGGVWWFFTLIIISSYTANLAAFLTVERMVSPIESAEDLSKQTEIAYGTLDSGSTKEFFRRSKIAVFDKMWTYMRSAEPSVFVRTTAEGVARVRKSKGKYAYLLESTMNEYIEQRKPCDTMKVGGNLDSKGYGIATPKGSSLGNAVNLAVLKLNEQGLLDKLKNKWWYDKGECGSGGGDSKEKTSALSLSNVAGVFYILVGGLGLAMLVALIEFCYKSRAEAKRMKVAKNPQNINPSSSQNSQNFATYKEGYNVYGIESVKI
Compound,compound max-min signal,"glutamate response, % of max","glutamate slope, % of max [%]"
COCCn1c(=NC(=O)c2cc(C)no2)sc2cc(SC)ccc21,0.152,31.8% (inactive),54.7
COc1ccc(-c2cc3ccc4c(c3oc2=O)CN(C2CCS(=O)(=O)C2)CO4)cc1OC (stereo not given),0.083,20.7% (inactive),43.1
COc1ccc(-c2ccc(=O)n(CCCC(=O)Nc3ccccc3-c3ccccc3)n2)cc1,0.0404,21.1% (inactive),39
CSc1ccc(CC(=O)Nc2nc(-c3nc4ccccc4s3)cs2)cc1,0.102,33% (inactive),57.3
O=C(Cc1csc(NC(=O)c2ccc(=O)[nH]c2)n1)NCCC1=CCCCC1,0.0625,14.3% (inactive),44.1
Cc1ccc(NC(=O)Cn2nc(-c3ccco3)c3sc(N4CCOCC4)nc3c2=O)c(C)c1,0.131,34% (active),56.8
COc1cccc(NC(=O)c2ccc(=O)n(Cc3cccc(C(F)(F)F)c3)c2)c1,0.0915,23.5% (inactive),41.6
COCCNC(=O)Cn1cc(-c2nnc(C)o2)c2ccccc21,0.0888,38.9% (inactive),57.5
COc1cc(NS(=O)(=O)c2ccc(NC(=O)c3ccc(S(=O)(=O)N4CCOCC4)cc3)cc2)ncn1,0.0995,43.4% (inactive),72.4
COc1ccc2nc(N(CCN3CCOCC3)C(=O)c3ccccc3S(C)(=O)=O)sc2c1,0.0288,22.5% (inactive),42.4
COc1ccc(N2C(=O)/C(=C/c3ccncc3)SC2=S)cc1,0.061,31.6% (inactive),49.4
O=C(NCCCn1ccnc1)C(=O)Nc1c2c(nn1-c1ccc(Cl)cc1)CSC2,0.0348,37.9% (inactive),64.4
O=C(NC1CCCCCC1)c1ccc(S(=O)(=O)c2ccccc2)nc1,0.0387,28.2% (inactive),47.7
COc1ccc(-n2nc3c(c2NC(=O)C(=O)N2CCCCC2)CSC3)cc1,0.0721,33.6% (active),59.2
COc1ccc(N(Cc2cccc(C)c2)S(=O)(=O)c2ccc3nnc(C)n3c2)cc1,0.0921,39% (inactive),70.3
CCS(=O)(=O)N1CCCc2ccc(NS(=O)(=O)c3cc(C)c(C)cc3OC)cc21,0.0618,43.6% (inactive),69.1
COc1cc(OC)cc(C(=O)Nc2nnc(-c3cc(OC)c(OC)c(OC)c3)o2)c1,0.259,56.5% (active),83.8
COC(=O)c1ccc(NC(=O)CSc2ccc(NC(=O)c3ccco3)nn2)cc1,0.0425,23.1% (active),46.9
NS(=O)(=O)c1ccc(CNC(=O)Cc2csc(Nc3cccc(Cl)c3)n2)cc1,0.171,32.8% (inactive),56.3
Cc1[nH]c(=O)[nH]c(=O)c1CC(=O)N1CCN(S(C)(=O)=O)CC1,0.153,46.3% (inactive),86.1
